These entries were drawn from the full list.
aSyn 5UTR act – Activators working through SNCA 5'UTR binding (MLPCN) | alpha-synuclein 5'UTR reporter, activators screen | activity score, % (tested at 7.5 µM), hits read low | actives 7.1% (n = 300,000) | AID 1814; in the data active = activity score below about -60%
* = called active by the depositor.

SMILES	aSyn 5UTR act
Cc1cc(NC(=O)c2nn(C)c(C)c2Br)no1	-87*
COC(=O)c1[nH]c2ccc(Br)cc2c1NC(=O)CN1CCN(C2CCCCC2)CC1	75
Cc1ccc(/C(N)=N/OC(=O)Cc2ccccc2)cc1	-130*
CCOc1ccc(N/C=C\C(=O)c2ccc3c(c2)OCO3)cc1	-89*
Fc1ccc(NCc2cn3ccccc3n2)cc1	-174*
Cc1ccc(-n2nc3c(N4CCC(C(=O)NCCc5cccs5)CC4)nnc(C)c3c2C)cc1	90
O=C(Oc1ccc(/C=N/NC(=O)c2ccccn2)cc1)c1ccc(Br)cc1	-124*
COc1ccc(OC)c(-c2cc(C(=O)Nc3c(C)nn(Cc4ccccc4)c3C)no2)c1	61
COc1ccc(C2CC(=O)c3sc(NC(C)=O)nc3C2)cc1 (centres undefined)	-75*
COC(=O)c1sccc1NC(=O)/C=C/c1ccc(Cl)cc1Cl	-206*
c1ccc(-c2nnc(N3CCOCC3)nc2-c2ccccc2)cc1	-73*
Cc1cc(C)n(-c2nc(-c3cccc(Cl)c3)cs2)n1	-102*
COc1ccc(NC(=O)c2ccc3c(c2)N(C)CCS3)cc1	-148*
COc1ccc(-c2nn(-c3ccccc3)cc2/C=N/NC(=O)c2cccc(S(=O)(=O)Nc3ccccc3Cl)c2)cc1	-77*
Nn1c(SCc2ccccc2F)nnc1-c1cccnc1	-177*
CCN(CC)S(=O)(=O)c1ccc(N/N=C/c2cc(OC)ccc2O)nc1	87
COc1ccc(-c2oc3ccccc3c(=O)c2OC(C)=O)cc1	-174*
CN(C)Cc1c(C(=O)Nc2ccccc2)[nH]c2ccccc12	-76*
O=C1C=C(NCCN2CCOCC2)C(=O)c2cnccc21	131
CN1CCN(S(=O)(=O)c2cccc(C(=O)Nc3sc4c(c3-c3nc5ccccc5[nH]3)CCCC4)c2)CC1	-109*
CC(=O)Nc1cccc(-c2cc(C)c3cc4c(cc3n2)OCO4)c1	-89*
Cc1ccc(O)c(NC(=O)c2ccc3c(c2)C(=O)N(CC(C)C)C3=O)c1	-112*
CCCOc1ccc(C(=O)NNC(=S)NC(=O)CC)cc1	85
Cc1nc(/C=C/c2ccccc2)cc(/C=C/c2ccccc2)n1	-104*
COc1ccc(/C=C/C(=O)Nc2ccccc2C(=O)O)cc1	83
SMILES	aSyn 5UTR act
Cc1nc(N)sc1N=Nc1ccccc1C(F)(F)F	-184*
CCN1CCN(c2nc(Nc3cccc(OC)c3)nc(N)c2[N+](=O)[O-])CC1	-86*
CC(=O)Nc1cccc(-c2nc3ccc(NC(C)=O)cc3s2)c1	-133*
CCCN=Cc1sc2ccc(OCC)cc2c1O	-126*
Cc1nc(-c2noc(-c3ccc(Cl)cc3)n2)c(C(F)(F)F)o1	-103*
COc1cccc(-c2noc(C3CCCN(C(=O)c4ccccc4OC)C3)n2)c1 (centres undefined)	-85*
Cc1ccc(-c2nc(C=Nc3ccc(O)cc3)c(O)o2)cc1	-95*
N#CCCN/N=C(/Cc1nc2ccccc2[nH]1)c1ccc(Cl)cc1	-67*
Cc1nc(N)sc1-c1csc(Nc2ncccn2)n1	-136*
CCc1nnc(NC(=O)c2ccc3ccccc3n2)s1	-196*
CC(C)(C)c1ccc(C(=O)NCCC(=O)N2CCCC2)cc1	-105*
O=C(/C=C/c1ccccc1)Nc1ccc(N2CCCCC2)cc1	-196*
CSc1ccccc1NC(=O)c1cnc2scc(C)n2c1=O	-108*
O=C(Nc1ccc(Oc2c(F)c(F)c(F)c(F)c2F)cc1)OC1CCN2Cc3ccccc3N=C12 (centres undefined)	104
COc1cccc(NC(=O)c2sc3nc4n(c(=O)c3c2C)CCC4)c1	-113*
CCOC(=O)N1CCN(C(=O)CSCc2ccccc2)CC1	-83*
Cc1nc2cc(-c3ccccc3)nn2c(C)c1CCC(=O)NCc1ccco1	53
COc1ccccc1NC(CC(=O)c1ccccc1)C(=O)OCC(=O)c1ccc(Br)cc1 (centres undefined)	-130*
C/C(=N\Nc1ccc(C(=O)O)cc1)c1ccc(-n2ccnc2)cc1	-70*
COc1ccc(/C(N)=N/OC(=O)C2CCCCC2)cc1OC	-86*
Cc1cc(C)c2nc(N3CCCC(C(=O)NCCCN4CCOCC4)C3)sc2c1 (centres undefined)	-77*
CC(C)(C)SCCNC(=O)c1ccc(CN2CCc3ccccc3C2)cc1	-63*
COc1ccc(Cc2nc3ccc(C(=O)NC(C)C)cc3o2)cc1	-107*
O=C(/C=C\c1ccco1)Nc1nc(-c2ccccc2)cs1	-121*
CC(C)(C)CC(=O)Nc1nnc(-c2cccs2)s1	-213*
SMILES	aSyn 5UTR act
Cc1cc(C(=O)Nc2sc(C)c(C)c2C#N)c(C)o1	-65*
Nc1ccc(Nc2nc(-c3cc4ccccc4oc3=O)cs2)cc1	-200*
Cc1nc(SCc2ccc(OCCC(C)C)cc2)n[nH]1	-71*
Cc1ccc(NC(=O)c2ccc(OC(=O)c3ccco3)cc2)cc1	-122*
Cc1ccc(-c2csc(=S)[nH]2)cc1	-113*
Fc1cccc2sc(Nc3nc4ccccc4s3)nc12	-309*
COc1ccc(C(=S)NC2CCCCC2)cc1	-80*
O=C(CNS(=O)(=O)c1ccc2ccccc2c1)OCc1csc(-c2ccccc2)n1	-62*
c1ccc(-c2nccc(-c3ccc4c(c3)OCO4)n2)cc1	-105*
CC(/C=N/NC(=O)c1ccc2nc(C)[nH]c2c1)=C\c1ccccc1	-67*
Cc1ccc(-c2nc(CS(=O)(=O)CC(=O)NC3CCC(C)CC3)c(C)o2)cc1 (centres undefined)	-102*
COc1ccc(Nc2cc3n(c(=O)n2)CCc2cc(OC)c(OC)cc2-3)c(C)c1	80
COc1ccccc1C(=O)COC(=O)c1ccc(N(C)C)cc1	-218*
CN=c1sc(C(=O)Nc2cccc(Cl)c2)cc(=O)n1C	-140*
CSc1ccccc1NC(=O)c1cc(-c2ccc3c(c2)OCO3)on1	-128*
CNc1sc(C(=O)c2cccs2)c(N)c1-c1nc2ccccc2s1	-157*
Cc1ccc(-c2cc(C(=O)NC3=NCCS3)c3ccccc3n2)cc1C	-168*
CC1CCc2c(sc(/N=C/c3ccco3)c2C(N)=O)C1 (centres undefined)	-125*
CCCC(=O)Nc1ccc(C#Cc2ccccc2)cc1	-68*
COc1cccc(Nc2ncnc3ccccc23)c1	-123*
Cn1c(O)c(N=Nc2nc(-c3ccccc3)cs2)c2ccccc21	-126*
CCCC(=O)Nc1ccc(-c2csc(-c3cccnc3)n2)cc1	-114*
CC(=O)Oc1ccccc1-c1nc(C)nc(N(C)C(C)=O)n1	-70*
CCS(=O)(=O)n1nc(-c2ccc(Cl)cc2)nc1SCc1ccccc1	-110*
O=C(Nc1cccc(-c2cn3ccccc3n2)c1)c1ccccc1	-64*
SMILES	aSyn 5UTR act
Cc1ccnc(NC(=O)CNC(=O)c2sc3ccccc3c2Cl)c1	-216*
COc1ccc(N/C=C2\CCc3ccccc3C2=O)cc1	94
CC(C)(C)S(=O)(=O)c1cnc(-c2ccc(Cl)cc2)nc1N	-114*
COc1ccccc1C(O)Cc1nc2ccccc2n1C (centres undefined)	-87*
Cc1oc(-c2ccc3c(c2)OCCO3)cc1C(=O)NCC(=O)O	-126*
Cc1cnc(C(=O)Nc2ccc(N3CCCCC3)cc2)cn1	-135*
Cc1ccc(-c2nnc(-c3cccc(Br)c3)o2)cc1	-159*
Nc1c(C(=O)c2ccccc2)oc2ccc(Br)cc12	-256*
